# Laboratory results published in PubChem BioAssay AID504434 (National Center for Advancing Translational Sciences (NCATS), 2011).
# Inconclusive results are not listed. The source made the active and inactive calls. Calls follow the shape of the dose curve; as a rule, active = well fitted curve in the direction sought with a large enough effect; inconclusive = small, poorly fitted or top-dose-only effect, or effect the other way, or another doubt; inactive = no such curve, though single readings can be large or run the other way.
# Assay: Secondary Assay for lipid storage modulators: AML12 cell LDSA assay for probe SAR
# Conditions: AML12 lipid droplet accumulation, BODIPY 493/503 imaging, oleate
# From the text: NIH Molecular Libraries Probe Production Centers Network [MLPCN] NIH Chemical Genomics Center [NCGC] MLPCN Grant: 1 R03 MH085686-01 Assay Submitter (PI): Beller, Mathias; Max-Planck-Institut fur Biophysikalische Chemie NCGC Assay Overview: Storing lipids as a reservoir for energy or the anabolism of elementary metabolites is a common feature of probably all cells and is conserved from bacteria to humans. The universal cellular lipid storage organelle is the so-called lipid storage droplet (LD). Although ubiquitous, LDs share a simple structure composed of a hydrophobic core that harbors the storage lipids, which is shielded by a droplet-specific phospholipid monolayer to which proteins are attached. The current model of LD biogenesis involves an incorporation of the lipid core into the membrane leaflets of the endoplasmic reticulum (ER) followed by a subsequent budding-like maturation of a LD, which ultimately pinches off. […]
# NCGC Assay Protocol Summary: The assay was performed with AML12 cells, using an oleic acid feeding protocol similar to the S3 assay. […] Fluorescence was detected by excitation of the fluorophores with a 488-nm laser on an Acumen Explorer (TTP Lab Tech). […] Cells were detected using channel 3 (575-640 nm) with 5-um width and 100-um depth filters. The ratio of the number of objects in PMT channel 2 over the number of objects in PMT channel 3 was also calculated. […]
smiles,measurement,value
CCC/C=C/C/C=C/C=C/C=N/NN=O,Potency,499 nM (active)
